ChEMBL document CHEMBL3433997, “St. Jude Leishmania screening dataset” (2016)

Experiments:
Assay type in all cases: functional
[1] = target: Solute carrier family 2, facilitated glucose transporter member 1 (Homo sapiens) (UniProt P11166); test: ST_JUDE_LEISH: Cytotoxicity at 2uM final concentration against transgenic Leishmania Mexicana promastigotes LmGLUT1 that are glucose transport deficient and complemented with the human glucose transporter GLUT1. Activity is measured by DNA content using SYBR green in vitro
[2] = target: Hexose transporter 1 (Plasmodium falciparum) (UniProt O97467); test: ST_JUDE_LEISH: Cytotoxicity at 2uM final concentration against transgenic Leishmania Mexicana promastigotes LmPfHT that are glucose transport deficient and complemented with the Plasmodium falciparum hexose transporter. Activity is measured by DNA content using SYBR green in vitro
[3] = target: Glucose transporter (Leishmania mexicana) (UniProt O61059); test: ST_JUDE_LEISH: Cytotoxicity at 2uM final concentration against transgenic Leishmania Mexicana promastigotes LmGT2 that are glucose transport deficient and complemented with the L. Mexicana glucose transporter 2. Activity is measured by DNA content using SYBR green in vitro

Sequence of Solute carrier family 2, facilitated glucose transporter member 1 (Homo sapiens) (P11166 whole entry): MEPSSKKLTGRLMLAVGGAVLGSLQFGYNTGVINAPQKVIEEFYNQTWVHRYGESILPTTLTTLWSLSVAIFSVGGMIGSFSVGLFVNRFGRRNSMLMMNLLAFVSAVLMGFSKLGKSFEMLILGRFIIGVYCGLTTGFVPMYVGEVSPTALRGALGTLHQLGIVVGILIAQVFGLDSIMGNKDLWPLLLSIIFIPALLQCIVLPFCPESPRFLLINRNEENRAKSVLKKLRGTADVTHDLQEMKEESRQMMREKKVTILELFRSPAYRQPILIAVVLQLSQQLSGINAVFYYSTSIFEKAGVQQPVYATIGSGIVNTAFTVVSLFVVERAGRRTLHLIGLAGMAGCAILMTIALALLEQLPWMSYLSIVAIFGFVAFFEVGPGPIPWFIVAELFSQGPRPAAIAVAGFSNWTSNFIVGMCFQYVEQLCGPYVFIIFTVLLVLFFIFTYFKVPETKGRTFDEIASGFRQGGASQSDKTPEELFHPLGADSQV

SMILES | inhibition [1] | inhibition [2] | inhibition [3]
Cc1cc(C)c(NC(=O)N2CCCN(CCCCCNC(=O)/C=C/c3ccc(Cl)c(Cl)c3)CC2)c(C)c1 | 3.44% | 2.95% | 2.56%
O=C(/C=C/c1cccc2ccccc12)NCCCCCN1CCC(c2c[nH]c3ccccc23)CC1 | 0.55% | 1.35% | 2.9%
COc1ccccc1NC(=O)c1cc(C(=O)c2cc(Cl)ccc2O)cn(-c2ccccc2OC)c1=O | 5.19% | 5.3% | 4.07%
COc1ccc(Nc2nc(N/N=C/c3cc(Br)ccc3O)nc(Nc3ccc([N+](=O)[O-])cc3)n2)cc1 | 0.02% | -2.54% | 1.51%
COC(=O)C(=O)c1c(-c2ccccc2)c(-c2ccc(OC)c(OC)c2)c2c3cc(OC)c(OC)cc3ccn12 | 13.2% | 10.2% | 8.49%
CCOc1c(OC)ccc2c1CCN(CCN1CCC(NC(=O)c3ccc(-c4cccc(C(F)(F)F)c4C(F)(F)F)cc3)CC1)C2 | 1.91% | 1.96% | 1.39%
Oc1cc(-c2nc(-c3ccccc3)[nH]c2-c2ccncc2)ccc1Cl | 4.1% | 1.67% | 1.44%
NCc1ccc(CNCc2cccc(-c3cccc(-c4nc5cc(F)ccc5[nH]4)c3)c2)cc1 | 9.71% | 9.36% | 8.54%
CCOC(=O)C(CO)NC(=O)c1ccc([N+](=O)[O-])o1 (stereo not drawn) | 2.12% | 2.06% | 5.24%
CCN(CC)C(=O)C1CCCN(C(=O)Nc2cc(C(F)(F)F)cc(C(F)(F)F)c2)C1 (stereo not drawn) | 0.66% | 0.55% | -2.05%
Nc1ncc(-c2cn[nH]c2)cc1-c1nc2ccc(F)cc2[nH]1 | 2.58% | 3.29% | 1.99%
Cc1nc(C)c(-c2ccc(S(=O)(=O)c3ccc(Cl)cc3)cc2)c(O)c1Cl | 9.02% | 5.86% | 7.16%
CC(=O)c1c(Cc2cccc(C(F)(F)F)c2)c[nH]c1C | 5.85% | 3.6% | -0.87%
CCOC(=O)c1c(CCc2ccc(C(F)(F)F)cc2)nc2c(c1-c1ccc(C(=O)N[C@@H](C)c3ccncc3)cc1)C(=O)N1CCC[C@@H]21 | 2.81% | 1.31% | 0.48%
O=C(NCCN1CCC(NC(=O)c2ccc(-c3ccccn3)s2)CC1)c1cccc(C(F)(F)F)c1 | 3.66% | 2.93% | 3.43%
O=C(Nc1cccc(-c2nn3ncccc3c2-c2ccnc(Nc3ccc(N4CCOCC4)cc3)n2)c1)c1c(F)cccc1F | 10.7% | 16.6% | 6.47%
CC(=Nc1ccc(Cl)c(Cl)c1)N(C)C | 0.17% | 0.54% | 0.02%
CN1CC[C@@H](Oc2cc(NC(=O)Nc3ccc(Cl)c(C(F)(F)F)c3)ccc2Cl)C1 | 0.88% | 0.12% | 0.51%
O=c1cc(NCCCNC2CCCc3c2ccc2ccccc32)[nH]c2ccccc12 (stereo not drawn) | 4.07% | 4.85% | 2.74%
Clc1cc(Br)ccc1-c1ccc(CNCC2CCNCC2)o1 | 0.75% | -0.1% | 1.69%
CC(=O)c1ccc2cc(C(=O)NC3CCC(CCN4CCc5ccc(-c6noc(C)n6)cc5CC4)CC3)[nH]c2c1 (stereo not drawn) | -0.19% | -0.01% | -2.09%
O=C(Nc1cccc(N2CCC(NCc3cccnc3)CC2)c1)c1cccc(C(F)(F)F)c1 | 1.16% | 1% | -0.6%
O=C(NCc1cccs1)[C@H](Cc1ccccc1)Nc1ccnc(NCC2CCCCC2)n1 | 11.9% | 10.5% | 10.6%
COc1ccc(S(=O)(=O)Nc2cc(Br)cc3c2OCCC3)cc1N1CCN(C(=O)C(Cl)(Cl)Cl)CC1 | -1.16% | -1.14% | -0.3%

SMILES | inhibition [1] | inhibition [2] | inhibition [3]
O=[N+]([O-])c1cccc(CNCC2CCC(CNCc3cccc([N+](=O)[O-])c3)CC2)c1 (stereo not drawn) | 2.25% | -2.59% | 1.26%
Cc1ccc2nc(C)n(C3CCN(C(=O)Cc4ccc(F)c(F)c4)CC3)c2c1 | 2.56% | 2% | 2.78%
CC(O)C1CCCCN1C(=O)c1cccc(-c2ccc(-c3nc4cc(F)ccc4[nH]3)cc2)c1 (stereo not drawn) | 2.72% | 5.12% | 4.37%
O=C(Nc1ccc(Cl)c(Cl)c1)N1CCc2ccc(OCCCN3CCCCC3)cc2CC1 | 17.5% | 16.2% | 20.3%
c1ccn2c(-c3ncnc(NCc4ccc5c(c4)CCO5)n3)cnc2c1 | 1% | 1.45% | 0.24%
Nc1cc(-c2cc3c(OCc4ccccc4)cccc3[nH]2)ccn1 | 1.13% | 4.32% | 1.6%
CC(=O)N(C)c1cccc(C(=O)Nc2cccc(-c3cccc(-c4nc5cccc(C)c5[nH]4)c3)c2)c1 | 13.3% | 3.96% | 11.4%
CCCC(CNC(=O)c1cc2c(Cl)cc(Cl)cc2[nH]1)CNc1cc(=O)c2ccccc2[nH]1 (stereo not drawn) | 1.99% | 2.64% | 2.5%
CC(C)N(CCOc1ccc2c(c1)N(C(=O)Nc1cc(Br)cc(C(F)(F)F)c1)CC2)C(C)C | 3.92% | 2.23% | 1.38%
COc1ccc(C(=O)C2CC2CN(C)CCC(O)c2ccc(Cl)c(Cl)c2)cc1 (stereo not drawn) | 1.1% | 1.11% | 4.55%
Cc1cc(C)cc(OCC(O)CN(Cc2cc(Cl)cc(Cl)c2)C(=O)Nc2ccc([N+](=O)[O-])cc2)c1 (stereo not drawn) | 4.12% | 3.99% | 5.26%
CN1CCCCC1CCc1cc(C(=O)Nc2ccc(-c3ccc(O)cc3)cc2)ccc1O (stereo not drawn) | 1.7% | 1.76% | -0.5%
O=C(Cn1c(CCc2cccc(F)c2F)nc(=O)c2ccccc21)N(CCCN1CCCC1)Cc1ccc(-c2ccc(C(F)(F)F)cc2)cc1 | 8.01% | 7.63% | 9.22%
CCCCN(CCCC)CCCCNc1c2ccc(Cl)cc2nc2ccc(OC)cc12 | 14.5% | 17.5% | 13.3%
Cc1cc(Nc2ccc(OCc3ccccc3Cl)cc2)c2cc(Cl)ccc2n1 | 19.8% | 16.4% | 7.55%
CCc1c(CCNCCCCCCNCCc2ccccc2)ccc(OC)c1OC | 4.61% | 5.04% | 2.63%
COc1ccc(Cn2cncc2CN(CCC(C)C)C(=O)c2ccc(Cl)nc2Cl)cc1 | 2.52% | 2.14% | 2.49%
Nc1ncc(-c2ccc3ncccc3c2)c(N)n1 | 0.18% | 0.97% | 1.18%
COc1cccc(-c2nn(C)c3sc(C(=O)Nc4cccnc4)cc23)c1 | 0.24% | -1.97% | -0.35%
NC1=Nc2ccc(Cl)cc2C1(O)c1ccccc1 (stereo not drawn) | 1.25% | 1.33% | 0.97%
O=C(Nc1ccc(-c2ccc(CN3CCNCC3)cc2)cc1)c1cccc(Cl)c1 | 107% | 104% | 104%
O=[N+]([O-])c1cccc(/C=N/Nc2ccnc3cc(F)ccc23)c1 | 1.98% | 2.39% | 1.01%
COc1cccc(-c2cc(C(=O)Nc3cc(Oc4ccc(O)cc4)cc([N+](=O)[O-])c3)on2)c1 | 9.09% | 8.76% | 3.98%
COc1cccc(C(=O)C2CC2CN(C)CC(O)c2cc(C)c(OC)cc2C)c1 (stereo not drawn) | 1.05% | -1.24% | 0.15%

SMILES | inhibition [1] | inhibition [2] | inhibition [3]
Cc1ccc(NC(=O)NC2CCN(CCC(NC(=O)Cc3ccccc3)c3ccc(Cl)c(Cl)c3)CC2)cc1 (stereo not drawn) | -2.11% | -2.83% | -3.14%
Cn1cnc(CCNC(=O)c2ccc(-c3cccc(-c4nc5cc(C(F)(F)F)ccc5[nH]4)c3)cc2)c1 | 4.83% | 4.43% | 5.89%
Cc1onc(-c2c(Cl)cccc2Cl)c1C(=O)N1CCc2cc3nccc(N4CCN5CCC[C@H]5C4)c3cc21 | 3.46% | 4.46% | 5.26%
COCC(C)n1c(C)cc(C(=O)CSc2nnc(Nc3ccccc3)s2)c1C (stereo not drawn) | 1.18% | 1.49% | -0.94%
Cc1noc(C)c1-c1cccc(CNCc2ccc(-c3ccc(-c4nc5cccc(C)c5[nH]4)cc3)cc2)c1 | 2.03% | 0.15% | -0.62%
O=S(=O)(c1c(Cl)cc(Cl)cc1Cl)N1CCCCC(c2ccc(Cl)cc2)=N1 | -1.49% | -1.87% | -1.41%
CC1=NN(c2ccc(C)c(C)c2)C(=O)C1=NNc1cccc(-c2cccc(NC(=O)OC(C)(C)C)c2)c1O | 1.48% | 1.44% | 0.04%
COc1ccc(CCNCCCCCCNCCCc2ccc(Cl)cc2)cc1OC | 4.72% | 2.45% | 4.39%
CN1CCCN(Cc2cccc(-c3ccc(CNC(=O)c4cccc(Cl)c4)c(F)c3)c2)CC1 | 69.9% | 63.1% | 30.9%
COc1ccc(NC(=O)c2ccc(NC(=O)c3ccc(Cl)cc3)cc2)cc1N1CCN(C)CC1 | 4.33% | 4.66% | 3.5%
COc1ccc(-n2nc(C)c3c2NC(=O)CC3c2ccccc2OCc2ccc(F)cc2)cc1 (stereo not drawn) | 4.97% | 4.4% | 5.62%
COC(=O)c1cccc(CNCc2ccc(-c3ccc(-c4nc5ccccc5[nH]4)s3)cc2)c1 | 9.31% | 9.04% | 9.28%
O=C(Nc1cccc(-c2nn3ncccc3c2-c2ccnc(Nc3ccccc3)n2)c1)c1c(F)cccc1F | 3.26% | 11% | 2.04%
COc1cc(C(=O)Nc2cccc(-c3cn4ccc(C)cc4n3)c2)cc(OC)c1OC | 17.1% | 8.22% | 6.63%
Cc1cccc(-c2nc3cc(NC(=O)c4ccc([N+](=O)[O-])o4)ccc3o2)c1 | 6.53% | 7.69% | 2.04%
NC(=O)c1ccc(NC(=O)CN(Cc2ccc(Cl)cc2)S(=O)(=O)c2ccccc2)cc1 | 7.52% | 5.01% | 7.46%
CSc1c(CNCCCNc2cc(=O)c3ccccc3[nH]2)[nH]c2ccccc12 | 5.89% | 4.28% | 4.96%
Cc1cccc2nc(-c3ccc(-c4ccc(CN5CCN(CCC#N)CC5)cc4)cc3)[nH]c12 | 15.7% | 14.1% | 11.8%
COc1c(O)cc2oc(-c3ccc(O)cc3)cc(=O)c2c1O | 1.18% | 1.7% | 3.31%
Nc1c2c(nc3ccc(C(=O)Nc4ccccc4)cc13)CCCC2 | 4.09% | 3.96% | 3.87%
COC(=O)c1ccc(NC(=O)Nc2ccc(Cn3ncc(N4CCCNCC4)c(Cl)c3=O)cc2)cc1 | -0.9% | 0.77% | -0.5%
COc1ccc(S(=O)(=O)NCCC2CCN(CCCCCNC(=O)C=Cc3ccc(Cl)c(Cl)c3)CC2)cc1 | 2.06% | 2.12% | 1.49%
CCOCCCNc1nc2cc(OC)c(OC)cc2c2nc(-c3ccccc3)nn12 | 1.59% | 2.14% | -2.64%
